Reference: PubChem BioAssay (NCI)
The panel holds about 83,000 compounds, 20% with a hit somewhere; the sample as a whole holds those more often.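 Single-concentration screen, 48 h exposure, 96-well plates. Endpoint: percent growth. Below 10 = active.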 Active and inactive are the calls of the source.

Tests used:
Assay in all cases: NCI-60 one-dose screen, 48 h (100 = growth as untreated, 0 = no growth, -100 = all killed)
EKVX NSCLC = settings: 10 µM unless noted
SN12C renal = settings: 10 µM unless noted
UO-31 renal = settings: 10 µM unless noted
TK-10 renal = settings: 10 µM unless noted
ACHN renal = settings: 10 µM unless noted
CAKI-1 renal = settings: 10 µM unless noted
A498 renal = settings: 10 µM unless noted
MOLT-4 leukemia = settings: 10 µM unless noted
SR leukemia = settings: 10 µM unless noted
RPMI-8226 leukemia = settings: 10 µM unless noted
OVCAR-8 ovarian = settings: 10 µM unless noted
OVCAR-5 ovarian = settings: 10 µM unless noted
OVCAR-4 ovarian = settings: 10 µM
SK-OV-3 ovarian = settings: 10 µM unless noted
IGROV1 ovarian = settings: 10 µM unless noted
OVCAR-3 ovarian = settings: 10 µM unless noted
HS 578T breast = settings: 10 µM unless noted
NCI/ADR-RES ovarian = settings: 10 µM unless noted
CCRF-CEM leukemia = settings: 10 µM unless noted

Measured: growth

Oc1cc(Nc2ccnc3cc(Cl)ccc23)c2ncccc2c1
inactive: EKVX NSCLC 98.5% | SN12C renal 79.3% | UO-31 renal 44.4% | TK-10 renal 109% | ACHN renal 71.1% | CAKI-1 renal 86.2% | A498 renal 100% | MOLT-4 leukemia 68.9% | SR leukemia 37% | RPMI-8226 leukemia 53.5% | OVCAR-8 ovarian 70.3% | OVCAR-5 ovarian 104% | OVCAR-4 ovarian 44.4% | SK-OV-3 ovarian 85.4% | IGROV1 ovarian 94.3% | OVCAR-3 ovarian 81% | HS 578T breast 62.1% | NCI/ADR-RES ovarian 51.8%

Cn1cc(-c2noc(C(=O)c3cn(C)c4ncccc34)n2)c2ccccc21
inactive: EKVX NSCLC 60.6% | SN12C renal 95% | UO-31 renal 75.9% | TK-10 renal 26.5% | ACHN renal 98.6% | CAKI-1 renal 86.2% | A498 renal 69.9% | CCRF-CEM leukemia 98.1% | MOLT-4 leukemia 95.6% | SR leukemia 74.9% | RPMI-8226 leukemia 94.5% | OVCAR-8 ovarian 102% | OVCAR-5 ovarian 96.1% | OVCAR-4 ovarian 57.7% | IGROV1 ovarian 80.7% | OVCAR-3 ovarian 103% | HS 578T breast 88.5% | NCI/ADR-RES ovarian 92.3%

CCOC(=O)c1cnc2ccc(Br)cc2c1Nc1cccc(S(N)(=O)=O)c1
inactive: EKVX NSCLC 96.2% | SN12C renal 97.3% | UO-31 renal 81.2% | TK-10 renal 105% | ACHN renal 96.2% | CAKI-1 renal 74.1% | A498 renal 66.5% | CCRF-CEM leukemia 102% | MOLT-4 leukemia 85.1% | SR leukemia 94.6% | RPMI-8226 leukemia 97% | OVCAR-8 ovarian 92.8% | OVCAR-5 ovarian 93.6% | SK-OV-3 ovarian 105% | IGROV1 ovarian 99.6% | OVCAR-3 ovarian 102% | HS 578T breast 98.5% | NCI/ADR-RES ovarian 97.4%

CCc1ccc(NC(=O)N[C@@H](Cc2cc(F)cc(F)c2)C(=O)N[C@@H]2C(=O)N3C[C@H](O)C[C@H]3C(=O)N3CCOC[C@H]3C(=O)N[C@@H](C)C(=O)N3C[C@H](C)C[C@H]3C(=O)O[C@H]2C)cc1
inactive: EKVX NSCLC 79% | SN12C renal 24.3% | UO-31 renal 78.7% | TK-10 renal 95.8% | CAKI-1 renal 84.4% | A498 renal 38.6% | CCRF-CEM leukemia 50.9% | MOLT-4 leukemia 43.3% | SR leukemia 48.3% | RPMI-8226 leukemia 17.2% | OVCAR-8 ovarian 62.3% | OVCAR-5 ovarian 46.3% | OVCAR-4 ovarian 12.8% | IGROV1 ovarian 49.4% | OVCAR-3 ovarian 16.8% | HS 578T breast 41.2% | NCI/ADR-RES ovarian 107%

Nc1nc(Nc2ccccc2)c2ncn(Cc3ccc4c(c3)OCO4)c2n1
inactive: SN12C renal 43% | UO-31 renal 49.3% | TK-10 renal 63.3% | ACHN renal 56.7% | CAKI-1 renal 31.5% | A498 renal 39.8% | CCRF-CEM leukemia 66.8% | MOLT-4 leukemia 13.4% | SR leukemia 13.6% | RPMI-8226 leukemia 30.6% | OVCAR-8 ovarian 55.1% | OVCAR-5 ovarian 71.5% | OVCAR-4 ovarian 66.9% | SK-OV-3 ovarian 51.2% | IGROV1 ovarian 64.2% | OVCAR-3 ovarian 24.1% | HS 578T breast 42.8%
active: NCI/ADR-RES ovarian 9.58%

CCn1cc(-c2[nH]c(=S)ncc2-c2ccc(Cl)cc2)c(-c2ccc(Br)cc2)n1
inactive: EKVX NSCLC 85.7% | SN12C renal 85.1% | UO-31 renal 89.4% | TK-10 renal 109% | ACHN renal 91.1% | CAKI-1 renal 98.5% | A498 renal 106% | MOLT-4 leukemia 97.2% | SR leukemia 93.1% | RPMI-8226 leukemia 77.6% | OVCAR-8 ovarian 86.9% | OVCAR-5 ovarian 90.5% | OVCAR-4 ovarian 94.2% | IGROV1 ovarian 81.5% | HS 578T breast 108% | NCI/ADR-RES ovarian 82.5%

CCCCCCCCCN(CCCCCCCCC)C(C)C(=O)c1ccc2cc(Br)c3ccccc3c2c1 (configuration not stated)
active: SR leukemia 7.35%
inactive: EKVX NSCLC 72.6% | SN12C renal 79.8% | UO-31 renal 47.2% | TK-10 renal 93.7% | ACHN renal 85.9% | CAKI-1 renal 71.5% | A498 renal 96.8% | CCRF-CEM leukemia 60.6% | MOLT-4 leukemia 86% | RPMI-8226 leukemia 68.7% | OVCAR-8 ovarian 94% | OVCAR-5 ovarian 80.4% | OVCAR-4 ovarian 85.7% | SK-OV-3 ovarian 90.8% | IGROV1 ovarian 75.7% | OVCAR-3 ovarian 89.1% | NCI/ADR-RES ovarian 84.9%

CC1Cc2ccc(OCCN(C)C)cc2C1=O (configuration not stated)
inactive: EKVX NSCLC 109% | SN12C renal 101% | UO-31 renal 88.1% | TK-10 renal 84.6% | ACHN renal 106% | CAKI-1 renal 98% | A498 renal 91.2% | CCRF-CEM leukemia 103% | MOLT-4 leukemia 102% | SR leukemia 101% | OVCAR-8 ovarian 101% | OVCAR-5 ovarian 105% | OVCAR-4 ovarian 110% | SK-OV-3 ovarian 97.8% | IGROV1 ovarian 106% | OVCAR-3 ovarian 110% | HS 578T breast 97.3% | NCI/ADR-RES ovarian 107%

CC(C)CSc1ncnc2nc[nH]c12
inactive: EKVX NSCLC 95.3% | SN12C renal 94.7% | UO-31 renal 93.9% | TK-10 renal 82.4% | ACHN renal 90.3% | CAKI-1 renal 98.6% | A498 renal 87.5% | CCRF-CEM leukemia 86.8% | MOLT-4 leukemia 128% | SR leukemia 119% | RPMI-8226 leukemia 71.4% | OVCAR-8 ovarian 104% | OVCAR-5 ovarian 86.6% | OVCAR-4 ovarian 100% | IGROV1 ovarian 67.1% | OVCAR-3 ovarian 103% | HS 578T breast 116% | NCI/ADR-RES ovarian 100%

CC(=O)CC(=O)SC1=NCCS1
inactive: EKVX NSCLC 111% | SN12C renal 108% | UO-31 renal 98.9% | TK-10 renal 110% | ACHN renal 108% | CAKI-1 renal 97.2% | A498 renal 121% | CCRF-CEM leukemia 87.2% | MOLT-4 leukemia 98.8% | SR leukemia 102% | RPMI-8226 leukemia 98.1% | OVCAR-8 ovarian 99.3% | OVCAR-5 ovarian 117% | OVCAR-4 ovarian 109% | SK-OV-3 ovarian 112% | IGROV1 ovarian 140% | OVCAR-3 ovarian 113% | NCI/ADR-RES ovarian 113%

COc1ncc(-c2ccc3nccc(C#CCCCCC(=O)NO)c3c2)cc1NS(=O)(=O)c1ccc(F)cc1F
inactive: SN12C renal 15% | ACHN renal 10.7% | OVCAR-4 ovarian 24.9% | NCI/ADR-RES ovarian 55.3%
active: EKVX NSCLC 4.18% | UO-31 renal 8.08% | TK-10 renal -25.1% | CAKI-1 renal 6.12% | A498 renal -76.1% | CCRF-CEM leukemia -8.34% | MOLT-4 leukemia -18% | SR leukemia -24.5% | RPMI-8226 leukemia -25.1% | OVCAR-8 ovarian -12.8% | OVCAR-5 ovarian 4.43% | IGROV1 ovarian -21.6% | OVCAR-3 ovarian -31.6% | HS 578T breast -23.8%

COc1cc2c(c(OC)c1OC)-c1cc(I)c(O)cc1[C@@H](NC(C)=O)CC2
active: IGROV1 ovarian -3.77%
inactive: EKVX NSCLC 60.2% | SN12C renal 38.6% | UO-31 renal 25.3% | TK-10 renal 66.9% | ACHN renal 27.9% | CAKI-1 renal 30.7% | A498 renal 49.2% | CCRF-CEM leukemia 30% | SR leukemia 33.2% | RPMI-8226 leukemia 12.9% | OVCAR-8 ovarian 12.6% | OVCAR-5 ovarian 49.2% | OVCAR-4 ovarian 37.3% | OVCAR-3 ovarian 17.5% | HS 578T breast 76.4% | NCI/ADR-RES ovarian 25.4%

CCN(CC)CCCC(C)Nc1c2ccc(C)cc2nc2ccc(OC)cc12 (configuration not stated)
active: UO-31 renal -16.5% | MOLT-4 leukemia 9.16% | SR leukemia 4.33% | RPMI-8226 leukemia 1.21% | OVCAR-4 ovarian -6.2% | HS 578T breast 0.397%
inactive: EKVX NSCLC 42.3% | SN12C renal 43.3% | TK-10 renal 15.4% | ACHN renal 25.5% | CAKI-1 renal 38% | A498 renal 70.2% | CCRF-CEM leukemia 30.9% | OVCAR-8 ovarian 34.3% | OVCAR-5 ovarian 76.2% | SK-OV-3 ovarian 55.7% | OVCAR-3 ovarian 28.9% | NCI/ADR-RES ovarian 64%

O=C1COCCN1c1ccc(Nc2nc(Cl)nc(N3CCOCC3)n2)cc1
inactive: EKVX NSCLC 92.3% | SN12C renal 102% | UO-31 renal 93.5% | TK-10 renal 90.5% | ACHN renal 98.5% | CAKI-1 renal 89.2% | A498 renal 73.7% | CCRF-CEM leukemia 97% | MOLT-4 leukemia 96.3% | SR leukemia 88.9% | RPMI-8226 leukemia 98.9% | OVCAR-8 ovarian 97.9% | OVCAR-5 ovarian 88.3% | OVCAR-4 ovarian 102% | IGROV1 ovarian 103% | OVCAR-3 ovarian 103% | HS 578T breast 104% | NCI/ADR-RES ovarian 97.6%

CC[C@@](C)(NC(=O)[C@H](C)NC(=O)CCNC(=O)C(C)(C)NC(=O)[C@H](C)NC(=O)[C@@H]1CCCN1C(=O)[C@@](C)(CC)NC(=O)[C@H](Cc1ccccc1)NC(=O)C1CCCN1C(=O)C(C)(C)NC(=O)C1CCCN1C(=O)C(C)(C)NC(C)=O)C(=O)NCCC(=O)N[C@@H](CC(C)C)C(=O)NC(C)(C)C(=O)NCCC(=O)N[C@@H](CC(C)C)C(=O)NC(C)(C)C(=O)NC(C)(C)C(=O)N[C@@H](CC(C)C)C(=O)NCCC(=O)NCO (some centres not stated)
active: EKVX NSCLC -100% | SN12C renal -76.7% | UO-31 renal -90.7% | TK-10 renal -98.9% | ACHN renal -90.1% | CAKI-1 renal -98.2% | A498 renal -97.4% | CCRF-CEM leukemia -61.1% | SR leukemia -50.9% | RPMI-8226 leukemia -55.5% | OVCAR-8 ovarian -82% | OVCAR-5 ovarian -87.6% | OVCAR-4 ovarian -96.5% | IGROV1 ovarian -71.9% | OVCAR-3 ovarian -100% | HS 578T breast -60.6% | NCI/ADR-RES ovarian -93.3%

C#C[C@]1(O)CC[C@H]2[C@@H]3CC=C4c5nc(Nc6ccc(OC)cc6OC)sc5CC[C@]4(C)[C@H]3CC[C@@]21C
inactive: EKVX NSCLC 24.7% | SN12C renal 37.6% | UO-31 renal 13.2% | TK-10 renal 51.3% | ACHN renal 32.6% | CCRF-CEM leukemia 16.9% | OVCAR-8 ovarian 59.4% | OVCAR-5 ovarian 51.7% | OVCAR-4 ovarian 44.7% | IGROV1 ovarian 43.2% | OVCAR-3 ovarian 26.4% | NCI/ADR-RES ovarian 50.3%
active: A498 renal -56% | MOLT-4 leukemia 4.56% | SR leukemia 5.67% | RPMI-8226 leukemia -26.1% | HS 578T breast -12.7%
